Results published in the supplement of paper PMC10849652.
Of roughly 7,900 targets only a part is listed; those with a hit were picked by preference. About 0.6% of all pairs of compound and target were hits. Values without a mark were called inactive.

Columns and labels:
Assay in all cases: log2 fold change, soluble protein after heating vs DMSO (PISA); higher = thermal stabilisation; K562 cells, 10 uM, 30 min; active = over 0.2 and 3.5 SD of the protein, either way, in both replicates (recomputed)
[1] = compound: COC1=CC=C(C=C1)CN2C=CC3=C2C=C(C=C3)C(=O)NO
How it was run: (§1)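 Quantification of soluble protein used TMTpro 16plex LC-MS/MS, with channel sums equalised. Samples were the supernatant after 21,000xg for 90 min of pooled aliquots from K562 cells (2×10^6 cells/mL) treated with 10 μM compound for 30 min, heated for 3 min over 48°C-58°C, and extracted in PBS with 0.5% NP-40 at 4°C. Values, from duplicates, describe thermal stability against control samples on a log2 fold-change scale.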

filanesib = compound: CON(C)C(=O)N1N=C(c2cc(F)ccc2F)S[C@@]1(CCCN)c1ccccc1 [filanesib]
How it was run: as §1

zotarolimus = compound: CO[C@H]1C[C@@H]2CC[C@@H](C)[C@@](O)(O2)C(=O)C(=O)N2CCCC[C@H]2C(=O)O[C@H]([C@H](C)C[C@@H]2CC[C@H](n3cnnn3)[C@H](OC)C2)CC(=O)[C@H](C)/C=C(\C)[C@@H](O)[C@@H](OC)C(=O)[C@H](C)C[C@H](C)/C=C/C=C/C=C/1C [zotarolimus]
How it was run: as §1

idasanutlin = compound: COc1cc(C(=O)O)ccc1NC(=O)[C@@H]1N[C@@H](CC(C)(C)C)[C@](C#N)(c2ccc(Cl)cc2F)[C@H]1c1cccc(Cl)c1F [idasanutlin]
How it was run: as §1

alisertib = compound: COc1cc(Nc2ncc3c(n2)-c2ccc(Cl)cc2C(c2c(F)cccc2OC)=NC3)ccc1C(=O)O [alisertib]
How it was run: as §1

[2] = compound: COc1cc2nc(-c3cc(F)ccc3O)nc(N[C@@H]3CNC[C@H]3C(C)(C)O)c2cc1OC
How it was run: as §1

gefitinib = compound: COc1cc2ncnc(Nc3ccc(F)c(Cl)c3)c2cc1OCCCN1CCOCC1 [gefitinib]
How it was run: as §1

[3] = compound: COc1cccc2cc(-c3nc([C@H]4CC[C@H](C(=O)O)CC4)n4ncnc(N)c34)[nH]c12
How it was run: as §1

lapatinib = compound: CS(=O)(=O)CCNCc1ccc(-c2ccc3ncnc(Nc4ccc(OCc5cccc(F)c5)c(Cl)c4)c3c2)o1 [lapatinib]
How it was run: as §1

pictilisib = compound: CS(=O)(=O)N1CCN(Cc2cc3nc(-c4cccc5[nH]ncc45)nc(N4CCOCC4)c3s2)CC1 [pictilisib]
How it was run: as §1

[4] = compound: CS(=O)(=O)c1ccc(-c2cnc(N)c(C(=O)Nc3ccccc3)n2)cc1
How it was run: as §1

crizotinib = compound: C[C@@H](Oc1cc(-c2cnn(C3CCNCC3)c2)cnc1N)c1c(Cl)ccc(F)c1Cl [crizotinib]
How it was run: as §1

[5] = compound: C[C@@H]1COCCN1C2=NC(=NC(=C2)C3(CC3)S(=O)(=O)C)C4=C5C=CNC5=CC=C4
How it was run: as §1

[6] = compound: C[C@H](C1=CC=C(C=C1)C(=O)NC2=C3C=CNC3=NC=C2)N
How it was run: as §1

duvelisib = compound: C[C@H](Nc1ncnc2nc[nH]c12)c1cc2cccc(Cl)c2c(=O)n1-c1ccccc1 [duvelisib]
How it was run: as §1

gandotinib = compound: Cc1cc(Nc2cc(CN3CCOCC3)c3nc(C)c(Cc4ccc(Cl)cc4F)n3n2)n[nH]1 [gandotinib]
How it was run: as §1

tozasertib = compound: Cc1cc(Nc2cc(N3CCN(C)CC3)nc(Sc3ccc(NC(=O)C4CC4)cc3)n2)n[nH]1 [tozasertib]
How it was run: as §1

[7] = compound: Cc1cc(SCc2sc(-c3ccc(C(F)(F)F)cc3)nc2C)ccc1OCC(=O)O
How it was run: as §1

doramapimod = compound: Cc1ccc(-n2nc(C(C)(C)C)cc2NC(=O)Nc2ccc(OCCN3CCOCC3)c3ccccc23)cc1 [doramapimod]
How it was run: as §1

ispinesib = compound: Cc1ccc(C(=O)N(CCCN)[C@@H](c2nc3cc(Cl)ccc3c(=O)n2Cc2ccccc2)C(C)C)cc1 [ispinesib]
How it was run: as §1

Sequence of UniProt Q9HB40 (Q9HB40 whole entry, looked up): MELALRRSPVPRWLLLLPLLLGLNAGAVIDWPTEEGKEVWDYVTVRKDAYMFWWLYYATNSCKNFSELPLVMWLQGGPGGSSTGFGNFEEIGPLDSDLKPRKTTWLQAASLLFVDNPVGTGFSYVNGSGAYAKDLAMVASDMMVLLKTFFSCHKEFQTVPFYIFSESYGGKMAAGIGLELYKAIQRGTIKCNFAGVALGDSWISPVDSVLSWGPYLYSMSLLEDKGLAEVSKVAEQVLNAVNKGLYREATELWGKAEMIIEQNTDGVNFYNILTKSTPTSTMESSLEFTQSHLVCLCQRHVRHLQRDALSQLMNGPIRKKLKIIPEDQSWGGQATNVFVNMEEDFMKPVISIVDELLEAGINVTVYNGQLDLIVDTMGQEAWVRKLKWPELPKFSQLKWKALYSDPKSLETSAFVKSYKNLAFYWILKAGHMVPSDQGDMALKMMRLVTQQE
Sequence of UniProt P54136 (P54136 whole entry, looked up): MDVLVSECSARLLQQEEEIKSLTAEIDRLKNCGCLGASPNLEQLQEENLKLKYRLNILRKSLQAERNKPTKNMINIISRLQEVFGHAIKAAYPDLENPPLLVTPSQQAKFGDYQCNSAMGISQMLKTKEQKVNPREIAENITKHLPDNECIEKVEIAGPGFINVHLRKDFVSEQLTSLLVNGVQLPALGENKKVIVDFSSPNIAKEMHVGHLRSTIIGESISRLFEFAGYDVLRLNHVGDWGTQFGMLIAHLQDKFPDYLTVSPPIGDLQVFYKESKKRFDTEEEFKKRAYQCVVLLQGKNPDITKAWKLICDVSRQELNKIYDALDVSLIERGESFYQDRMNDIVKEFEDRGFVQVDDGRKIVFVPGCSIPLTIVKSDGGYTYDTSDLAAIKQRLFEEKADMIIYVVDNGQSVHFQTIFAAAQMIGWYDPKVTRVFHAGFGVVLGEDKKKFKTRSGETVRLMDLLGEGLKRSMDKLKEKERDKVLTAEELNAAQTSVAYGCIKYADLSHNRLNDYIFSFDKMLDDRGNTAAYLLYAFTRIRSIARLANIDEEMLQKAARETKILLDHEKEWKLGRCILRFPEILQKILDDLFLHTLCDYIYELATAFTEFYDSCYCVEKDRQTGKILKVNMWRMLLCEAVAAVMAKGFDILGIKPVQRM
Sequence of UniProt Q8WXD2 (Q8WXD2 whole entry, looked up): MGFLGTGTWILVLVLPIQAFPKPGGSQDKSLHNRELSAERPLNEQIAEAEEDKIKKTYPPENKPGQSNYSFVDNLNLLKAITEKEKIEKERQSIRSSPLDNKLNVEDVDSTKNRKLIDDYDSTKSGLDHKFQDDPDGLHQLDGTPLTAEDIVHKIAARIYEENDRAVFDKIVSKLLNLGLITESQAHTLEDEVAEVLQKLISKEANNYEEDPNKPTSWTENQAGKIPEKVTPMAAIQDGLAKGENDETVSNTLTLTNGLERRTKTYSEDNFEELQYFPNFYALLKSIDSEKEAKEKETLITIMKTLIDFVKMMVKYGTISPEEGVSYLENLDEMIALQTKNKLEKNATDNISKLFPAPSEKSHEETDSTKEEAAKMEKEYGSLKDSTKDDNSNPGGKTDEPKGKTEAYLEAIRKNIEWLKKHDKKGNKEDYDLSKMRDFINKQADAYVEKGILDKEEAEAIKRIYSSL
Sequence of UniProt P62070 (P62070 whole entry, looked up): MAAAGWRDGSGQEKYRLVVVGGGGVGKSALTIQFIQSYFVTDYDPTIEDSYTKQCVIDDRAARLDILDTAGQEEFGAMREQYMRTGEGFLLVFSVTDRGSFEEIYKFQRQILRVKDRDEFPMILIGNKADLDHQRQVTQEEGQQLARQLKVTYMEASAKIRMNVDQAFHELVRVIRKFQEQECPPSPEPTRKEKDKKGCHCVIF
Sequence of UniProt Q9BWF3 (Q9BWF3 whole entry, looked up): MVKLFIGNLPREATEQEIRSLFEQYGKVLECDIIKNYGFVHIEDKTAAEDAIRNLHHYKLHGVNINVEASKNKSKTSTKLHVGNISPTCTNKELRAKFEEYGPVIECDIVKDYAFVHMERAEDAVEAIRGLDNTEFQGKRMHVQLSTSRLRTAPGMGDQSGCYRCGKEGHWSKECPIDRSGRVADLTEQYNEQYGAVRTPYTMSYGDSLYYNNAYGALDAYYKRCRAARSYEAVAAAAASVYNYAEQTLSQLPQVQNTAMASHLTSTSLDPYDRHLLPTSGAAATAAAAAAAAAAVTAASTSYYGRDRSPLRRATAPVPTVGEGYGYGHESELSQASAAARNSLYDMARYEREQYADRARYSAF
Sequence of UniProt Q92878 (Q92878 whole entry, looked up): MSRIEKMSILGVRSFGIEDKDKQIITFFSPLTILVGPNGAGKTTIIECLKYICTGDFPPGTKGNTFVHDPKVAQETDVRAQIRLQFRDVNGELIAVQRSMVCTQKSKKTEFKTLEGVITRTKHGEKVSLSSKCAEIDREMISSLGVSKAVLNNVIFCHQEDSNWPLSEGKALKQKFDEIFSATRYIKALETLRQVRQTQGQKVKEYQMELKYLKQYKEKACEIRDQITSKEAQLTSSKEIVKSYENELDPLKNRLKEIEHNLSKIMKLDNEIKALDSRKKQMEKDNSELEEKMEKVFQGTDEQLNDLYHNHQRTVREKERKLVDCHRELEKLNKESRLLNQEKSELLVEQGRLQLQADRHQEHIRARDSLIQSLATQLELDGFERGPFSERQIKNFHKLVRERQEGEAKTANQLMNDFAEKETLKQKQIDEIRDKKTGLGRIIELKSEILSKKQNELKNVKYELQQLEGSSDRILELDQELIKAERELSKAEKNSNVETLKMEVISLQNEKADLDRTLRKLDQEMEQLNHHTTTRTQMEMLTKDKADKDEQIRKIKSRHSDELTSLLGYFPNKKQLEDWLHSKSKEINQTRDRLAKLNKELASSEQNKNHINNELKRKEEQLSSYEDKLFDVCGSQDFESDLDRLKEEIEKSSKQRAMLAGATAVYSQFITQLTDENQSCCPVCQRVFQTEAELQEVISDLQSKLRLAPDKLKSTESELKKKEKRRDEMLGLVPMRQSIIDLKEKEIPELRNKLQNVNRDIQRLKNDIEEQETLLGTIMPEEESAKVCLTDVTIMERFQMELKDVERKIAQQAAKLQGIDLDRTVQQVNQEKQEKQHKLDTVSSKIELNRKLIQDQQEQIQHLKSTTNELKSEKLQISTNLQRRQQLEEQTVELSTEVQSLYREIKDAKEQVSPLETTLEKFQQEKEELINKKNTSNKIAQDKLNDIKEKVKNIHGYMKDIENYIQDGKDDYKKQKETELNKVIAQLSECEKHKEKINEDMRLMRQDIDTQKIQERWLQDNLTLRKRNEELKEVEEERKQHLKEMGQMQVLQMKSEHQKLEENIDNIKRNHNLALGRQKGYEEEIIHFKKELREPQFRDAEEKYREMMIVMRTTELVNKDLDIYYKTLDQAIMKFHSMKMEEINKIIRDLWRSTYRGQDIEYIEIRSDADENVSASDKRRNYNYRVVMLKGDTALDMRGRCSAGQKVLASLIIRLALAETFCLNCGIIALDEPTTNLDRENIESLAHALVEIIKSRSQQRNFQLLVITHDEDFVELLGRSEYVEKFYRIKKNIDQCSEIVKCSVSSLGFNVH
Sequence of UniProt Q99496 (Q99496 whole entry, looked up): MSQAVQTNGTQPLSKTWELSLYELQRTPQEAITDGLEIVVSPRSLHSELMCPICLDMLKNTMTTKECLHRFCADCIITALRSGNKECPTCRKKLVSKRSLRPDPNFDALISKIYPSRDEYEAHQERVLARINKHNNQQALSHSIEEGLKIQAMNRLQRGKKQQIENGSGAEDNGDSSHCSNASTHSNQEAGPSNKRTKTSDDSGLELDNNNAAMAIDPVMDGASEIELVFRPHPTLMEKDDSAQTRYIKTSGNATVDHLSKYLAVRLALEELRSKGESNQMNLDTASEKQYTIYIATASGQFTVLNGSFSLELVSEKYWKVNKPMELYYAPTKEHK
Sequence of UniProt Q8IZV5 (Q8IZV5 whole entry, looked up): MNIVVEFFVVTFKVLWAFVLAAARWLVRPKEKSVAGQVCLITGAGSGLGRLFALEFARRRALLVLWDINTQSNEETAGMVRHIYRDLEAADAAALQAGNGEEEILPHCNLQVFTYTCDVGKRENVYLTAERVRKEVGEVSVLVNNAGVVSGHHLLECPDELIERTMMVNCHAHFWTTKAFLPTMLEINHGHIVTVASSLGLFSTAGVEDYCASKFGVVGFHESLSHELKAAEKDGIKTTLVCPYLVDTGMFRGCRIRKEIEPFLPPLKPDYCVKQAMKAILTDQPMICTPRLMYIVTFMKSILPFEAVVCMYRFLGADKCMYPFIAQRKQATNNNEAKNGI
Sequence of UniProt Q9H4A4 (Q9H4A4 whole entry, looked up): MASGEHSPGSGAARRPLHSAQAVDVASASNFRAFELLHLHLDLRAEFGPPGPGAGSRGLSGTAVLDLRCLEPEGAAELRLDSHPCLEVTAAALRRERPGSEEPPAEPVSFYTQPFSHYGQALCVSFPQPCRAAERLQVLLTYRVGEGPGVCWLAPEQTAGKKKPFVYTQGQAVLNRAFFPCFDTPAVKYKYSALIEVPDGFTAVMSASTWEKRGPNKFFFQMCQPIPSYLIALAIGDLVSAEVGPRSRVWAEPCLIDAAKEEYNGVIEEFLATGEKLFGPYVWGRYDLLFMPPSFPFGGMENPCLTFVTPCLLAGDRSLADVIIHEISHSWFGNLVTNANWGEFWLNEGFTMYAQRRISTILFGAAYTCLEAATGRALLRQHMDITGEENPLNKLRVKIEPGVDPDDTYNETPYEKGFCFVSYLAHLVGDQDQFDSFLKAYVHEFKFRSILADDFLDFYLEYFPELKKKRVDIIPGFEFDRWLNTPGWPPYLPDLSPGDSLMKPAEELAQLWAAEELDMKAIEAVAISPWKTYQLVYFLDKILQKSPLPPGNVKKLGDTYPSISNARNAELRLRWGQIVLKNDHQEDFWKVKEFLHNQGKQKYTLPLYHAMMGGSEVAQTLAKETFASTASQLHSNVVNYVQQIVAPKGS
Sequence of UniProt Q15382 (Q15382 whole entry, looked up): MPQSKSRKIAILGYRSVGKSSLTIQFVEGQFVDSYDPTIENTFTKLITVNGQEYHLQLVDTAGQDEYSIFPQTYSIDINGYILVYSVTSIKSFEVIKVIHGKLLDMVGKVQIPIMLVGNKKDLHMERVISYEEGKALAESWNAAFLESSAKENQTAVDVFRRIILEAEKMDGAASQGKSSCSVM

Target | log2 fold change [1] | log2 fold change (filanesib) | log2 fold change (zotarolimus) | log2 fold change (idasanutlin) | log2 fold change (alisertib) | log2 fold change [2] | log2 fold change (gefitinib) | log2 fold change [3] | log2 fold change (lapatinib) | log2 fold change (pictilisib) | log2 fold change [4] | log2 fold change (crizotinib) | log2 fold change [5] | log2 fold change [6] | log2 fold change (duvelisib) | log2 fold change (gandotinib) | log2 fold change (tozasertib) | log2 fold change [7] | log2 fold change (doramapimod) | log2 fold change (ispinesib)
RBM4 (UniProt Q9BWF3) | -0.071 | 0.065 | 0.035 | 0.051 | 0.038 | -0.036 | -0.04 | -0.038 | 0.024 | 0.005 | -0.024 | -0.04 | -0.081 | 0.06 | -0.058 | -0.037 | -0.023 | 0.021 | 0.021 | -0.094
RNF2 (UniProt Q99496) | -0.104 | 0.023 | 0 | -0.01 | -0.105 | -0.04 | 0.106 | 0.039 | 0.011 | 0.099 | 0.008 | -0.028 | -0.013 | -0.105 | -0.033 | -0.091 | 0.149 | 0.073 | -0.093 | –
RARS (UniProt P54136) | -0.045 | 0.079 | 0.049 | 0.052 | -0.059 | -0.032 | -0.025 | -0.203 | -0.008 | -0.07 | -0.001 | -0.266 | -0.099 | 0.373 | -0.069 | 0.018 | -0.028 | 0.132 | 0.184 | -0.398 (active)
RRAS2 isoform 4 (UniProt P62070) | 0.004 | 0.059 | -0.025 | 0.016 | -0.099 | 0.075 | 0.061 | 0.093 | 0.017 | 0.05 | 0.044 | 0.162 | -0.001 | -0.152 | -0.002 | -0.016 | -0.048 | -0.042 | 0.012 | -0.019
SETD3 (UniProt Q86TU7) | -0.254 (active) | -0.132 | 0.009 | -0.086 | -0.022 | 0.052 | 0.017 | 0.048 | -0.013 | 0.03 | 0.007 | 0.051 | 0.076 | -0.012 | 0.005 | 0.021 | -0.037 | 0.012 | -0.026 | 0.059
SCPEP1 (UniProt Q9HB40) | 0.078 | -0.082 | 0.009 | 0.002 | 0.007 | -0.058 | -0.014 | 0.057 | -0.021 | 0.096 | -0.03 | -0.254 (active) | -0.041 | -0.028 | 0.083 | 0.127 | -0.03 | 0.032 | -0.032 | -0.163
RHEB (UniProt Q15382) | -0.007 | -0.08 | 0.016 | -0.049 | -0.03 | 0.032 | 0.015 | 0.057 | 0.005 | 0.029 | -0.001 | 0.038 | 0.096 | -0.041 | 0.021 | -0.097 | -0.025 | -0.009 | -0.018 | 0.042
RNPEP (UniProt Q9H4A4) | 0.008 | -0.083 | 0.044 | -0.02 | -0.018 | -0.009 | -0.023 | 0 | 0.043 | 0.008 | 0.037 | -0.081 | 0.081 | -0.034 | 0.039 | -0.053 | 0.018 | 0.083 | -0.031 | -0.086
SCG3 (UniProt Q8WXD2) | 0.002 | -0.001 | -0.044 | -0.056 | 0.128 | -0.082 | 0.089 | -0.236 | 0.07 | -0.086 | -0.069 | 0.074 | -0.089 | -0.109 | 0 | -0.101 | 0.075 | -0.194 | 0.124 | 0.171
RAD50 isoform 2 (UniProt Q92878) | -0.002 | 0.008 | 0.036 | -0.016 | 0 | 0.002 | 0.031 | 0.007 | -0.002 | 0.02 | 0.031 | 0.064 | 0.044 | -0.039 | 0.02 | -0.017 | 0.029 | 0.021 | -0.023 | 0.033
RDH10 (UniProt Q8IZV5) | -0.007 | -0.023 | -0.03 | -0.14 | 0.013 | 0.031 | 0.083 | 0.036 | 0.037 | 0.009 | -0.016 | 0.087 | 0.116 | -0.011 | 0.015 | -0.111 | -0.009 | -0.003 | -0.016 | 0.036
RPTOR (UniProt Q8N122) | 0.042 | -0.077 | -0.194 | -0.066 | -0.054 | -0.056 | 0.007 | -0.072 | 0.028 | -0.022 | 0.012 | -0.188 | -0.031 | 0.033 | 0.045 | -0.115 | 0 | 0.01 | -0.009 | -0.114
SETMAR (UniProt Q53H47) | -0.135 | -0.065 | 0.048 | -0.037 | 0.014 | -0.002 | -0.044 | 0.004 | 0.018 | -0.009 | 0.077 | 0.036 | -0.028 | 0.134 | -0.004 | -0.129 | -0.061 | 0.003 | 0.024 | 0.164
RPS20 isoform 2 (UniProt P60866) | -0.086 | 0.085 | 0.019 | 0.047 | -0.018 | -0.015 | -0.036 | -0.157 | 0.108 | -0.006 | -0.062 | 0.013 | -0.176 | 0.174 | -0.034 | 0.129 | 0.008 | 0.004 | 0.048 | -0.066
RPS3 (UniProt P23396) | -0.093 | 0.102 | -0.023 | 0.055 | -0.05 | -0.027 | -0.056 | -0.149 | 0.053 | -0.059 | -0.07 | 0.025 | -0.258 | 0.203 | -0.06 | 0.134 | 0.022 | 0.045 | 0.077 | -0.127
RFC3 (UniProt P40938) | 0.125 | -0.046 | -0.026 | -0.088 | -0.021 | -0.042 | 0.008 | 0.024 | 0.037 | 0.035 | 0.029 | 0.016 | 0.163 | 0.071 | 0.032 | -0.042 | -0.004 | 0.061 | -0.005 | 0.067
